The text below walks through data of PubChem BioAssay (EPA / NIEHS).

The source holds several records for some structures; these can differ, active in one and inactive in another. Activity calls are given as the source filed them. The calls were made as follows: active = hit-call score of the fitted dose curve at least 0.9, where 1 is the maximum; inactive = score below 0.9.

This test in a line: ATG_TCF_b_cat_CIS: Attagene CIS-FACTORIAL HepG2 Assay for human T-Cell-Factor with beta-catenin (TCF/b-cat) (AID 2282965). The following applies: HepG2 TCF/beta-catenin cis-reporter transcription, actives raise or lower the signal. The procedure:
ATG_CIS is a cell-based, multiplexed-readout assay that uses HepG2, a human liver cell line, with measurements taken at 24 hours after chemical dosing in a 24-well plate.ATG_TCF_b_cat_CIS is one of 52 assay component(s) measured or calculated from the ATG_CIS assay. It is designed to make measurements of mRNA induction, a form of inducible reporter, as detected with fluorescence intensity signals by Reverse transcription polymerase chain reaction (RT-PCR) and Capillary electrophoresis technology.Data from the assay component ATG_TCF_b_cat_CIS was analyzed into 1 assay endpoint. This assay endpoint, ATG_TCF_b_cat_CIS, was analyzed with bidirectional fitting relative to DMSO as the negative control and baseline of activity. Using a type of inducible reporter, measures of mRNA for gain or loss-of-signal activity can be used to understand the reporter gene at the transcription factor-level as they relate to the gene TCF7 and TCF7L2 and LEF1 and TCF7L1. Furthermore, this assay endpoint can be referred to as a primary readout, because this assay has produced multiple assay endpoints where this one serves a reporter gene function. To generalize the intended target to other relatable targets, this assay endpoint is annotated to the dna binding intended target family, where the subfamily is HMG box protein.
Human liver HepG2 cells are transiently transfected with multiple reporter transcription units (MRTUs) in 6-well plates using FuGene 6 reagent (Roche; 3 ml FuGene/1 mg DNA). The MRTU constructs are regulated by a cis-regulating element (promoter). […] A major difference between the CIS and TRANS system is that in CIS activities of endogenous TFs are measured, whereas the TRANS assay evaluates changes in activities of exogenous, chimeric NR-Gal4 proteins. […] At the end of 24 hour incubation, total RNA was isolated using TriZol reagent (Invitrogen). The isolated RNA is then reverse-transcribed using oligo(dT) primer and Mo-MLV reverse transcriptase (Invitrogen) with DNAse I (Ambion) treatment for 30 min. The one-tenth of the produced cDNA was amplified by PCR using Taq DNA polymerase (Invitrogen) and two reporter sequence-specific primers. The PCR products were fluorescently labeled by primer extension with 6-arboxyfluorescein (6-FAM) 5'-labeled reporter sequence-specific primer (2 min at 95 C, 20 s at 68 C and 10 min at 72 C) and these products were digested with 5U of HpaI (New England Biolabs) for 2h at 37 C. The fragments were purified using Qiaquick PCR columns (Qiagen), analyzed on an ABI 3130xL genetic analyzer (Applied Biosystems) with peak positions identified by using a set of X-rhodamine (ROX)-labeled MapMarker1000 molecular weight standards (BioVentures). The raw capillary electrophoresis data was processed using Attagraph software (Attagene).
For `CC(C)N(C(=O)SCC(Cl)=C(Cl)Cl)C(C)C`, the call was inactive.

Regarding `CON=C(C(=O)OC)c1ccccc1CON=C(C)c1cccc(C(F)(F)F)c1`, the outcome was inactive.

On to `CSc1nc(NC(C)C)nc(NC(C)C)n1`, for which the outcome was inactive.

As to `CC(C)=CC1C(C(=O)OCN2C(=O)C3=C(CCCC3)C2=O)C1(C)C` (stereo not given), the call was inactive.

Take `CSC1=N[C@@](C)(c2ccccc2)C(=O)N1Nc1ccccc1`: the compound was called inactive.

With `CN(C)C(=O)Nc1cccc(C(F)(F)F)c1`, the result was inactive.

Consider `COP(=O)(OC)OC(Br)C(Cl)(Cl)Br` (stereo not given), for which the result was inactive.

Regarding `CCCCN(CC)c1c([N+](=O)[O-])cc(C(F)(F)F)cc1[N+](=O)[O-]`, the outcome was inactive.

Regarding `O=[N+]([O-])c1cc(C(F)(F)F)c(Cl)c([N+](=O)[O-])c1Nc1ncc(C(F)(F)F)cc1Cl`, the compound was called inactive and the AC50 (commonly the concentration at which the activity in the assay is half-maximal) was 16.1 µM (active).

Take `CCOP(=S)(Oc1cnc(C(C)(C)C)nc1)OC(C)C` (stereo not given): the result was inactive.

Consider `CCc1cccc(CC)c1N(COC)C(=O)CCl`, for which the call was inactive.

Take `CCOP(=O)(OCC)Oc1cc(C)nc(C(C)C)n1`: the outcome was inactive.

For the compound `CCOP(=S)(OCC)SCCSCC`, the compound was classed as inactive.

As for `CCCOc1nn(C(=O)NS(=O)(=O)c2ccccc2C(=O)OC)c(=O)n1C`, the outcome was inactive.

As to `CNc1cnn(-c2cccc(C(F)(F)F)c2)c(=O)c1Cl`, the compound was classed as inactive.

On to `CCc1cccc(C)c1N(C(=O)CCl)C(C)COC` (stereo not given), for which the result was inactive.

As to `C#CC(C)(C)NC(=O)c1cc(Cl)cc(Cl)c1`, the compound was called inactive.

With `COP(=O)(OC)C(O)C(Cl)(Cl)Cl` (stereo not given), the compound was classed as inactive.

Take `CCCCOC(=O)[C@@H](C)Oc1ccc(Oc2ccc(C#N)cc2F)cc1`: the outcome was inactive.

Consider `Cc1cc(C2CC2)nc(Nc2ccccc2)n1`, for which the result was inactive.

For the compound `CCC(=O)Nc1ccc(Cl)c(Cl)c1`, the outcome was inactive.

Take `CCOP(=O)(NC(C)C)Oc1ccc(SC)c(C)c1` (stereo not given): the outcome was inactive.

For the compound `CC(COc1ccc(Oc2ccccc2)cc1)Oc1ccccn1` (stereo not given), the outcome was inactive.

With `S=C1NCCN1`, the result was inactive.

Regarding `N#CSCSC#N`, the outcome was inactive.

Turning to `COP(=O)(NC(C)=O)SC` (stereo not given), the compound was called inactive.

As to `FC(F)C(F)(F)OCC(Cn1cncn1)c1ccc(Cl)cc1Cl` (stereo not given), the result was inactive.

Consider `CCCSP(=O)(OCC)Oc1ccc(Br)cc1Cl` (stereo not given), for which the outcome was inactive.

On to `CCOP(=O)(SC(C)CC)N1CCSC1=O` (stereo not given), for which the compound was classed as inactive.

On to `CC(=NC#N)N(C)Cc1ccc(Cl)nc1`, for which the compound was classed as inactive.

On to `Nc1c(Cl)cc([N+](=O)[O-])cc1Cl`, for which the result was inactive.

In the case of `CCOP(=S)(OCC)Oc1cc(C)nc(C(C)C)n1`, the compound was called inactive.

With `CNC(=O)Oc1cccc2c1OC(C)(C)O2`, the compound was called inactive.

For the compound `Nc1nc(N)nc(NC2CC2)n1`, the compound was called inactive.

With `CCCCOC(=O)c1ccccc1C(=O)O`, the compound was called inactive.

As for `CC(Oc1cccc(Cl)c1)C(=O)O` (stereo not given), the call was inactive.

For the compound `CC1(C(=O)Nc2ccc(O)c(Cl)c2Cl)CCCCC1`, the outcome was inactive.

As to `CCCSP(=O)(OCC)SCCC`, the outcome was inactive.

For the compound `CCC(=NOC/C=C/Cl)C1=C(O)CC(C2CCOCC2)CC1=O` (stereo not given), the compound was classed as inactive.
